Source: the supplement of paper PMC10849652
The full data set covers some 8,800 targets. This sample favours those with a hit. About 0.5% of all pairs of compound and target were hits.

Tests used:
Assay in all cases: log2 fold change, soluble protein after heating vs DMSO (PISA); higher = thermal stabilisation; K562 lysate, 10 uM; active = over 0.2 and 3.5 SD of the protein, either way, in both replicates (recomputed)
[1] = compound: C#Cc1cccc(Nc2ncnc3cc(OCCOC)c(OCCOC)cc23)c1 [erlotinib]
Procedure, shortened: (§1)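 K562 pellets were dounce-homogenised in PBS pH 7.4 with 1 mM MgCl2, and the crude extract at 1 mg/mL protein was treated with 10 μM compound for 30 min. Aliquots were heated for 3 min across 48°C-58°C, pooled, and brought to 0.5% NP-40 at 4°C; soluble protein was the supernatant after 21,000xg for 90 min. Soluble protein was quantified by TMTpro 16plex LC-MS/MS with channel sums equalised, and reported as log2 fold change in thermal stability against DMSO controls, with values from duplicates.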

[2] = compound: C/C(=N\NC(=O)C1=CC(=CC=C1)S(=O)(=O)N2CCOCC2)/C3=C(C=CC(=C3)Cl)O
Procedure, shortened: as §1

[3] = compound: C1=CC(=CC=C1C2=NC3=C(N2)C=C(C=C3)C(=O)N)OC4=CC=C(C=C4)Cl
Procedure, shortened: as §1

[4] = compound: C1=CC2=C(C=CC(=C2)/C=C\3/C(=O)NC(=NCC4=CC=CS4)S3)N=C1
Procedure, shortened: as §1

[5] = compound: C1=CC2=NC=CN=C2C=C1/C=C/3\C(=O)NC(=O)S3
Procedure, shortened: as §1

[6] = compound: C1=CC=C(C=C1)C2=NC(=C(N2)C3=CC=NC=C3)C4=CC(=C(C=C4)Cl)O
Procedure, shortened: as §1

[7] = compound: C1=CC=C2C(=C1)C3=NNC4=CC=CC(=C43)C2=O
Procedure, shortened: as §1

[8] = compound: C1CCN(C1)C(=O)NC2=CC=CC(=C2)NC3=NC=C(C(=N3)NCCC4=CN=CN4)Br
Procedure, shortened: as §1

[9] = compound: C1CN(CCC1(CC2=CC=C(C=C2)Cl)N)C3=NC=NC4=C3C=CN4
Procedure, shortened: as §1

[10] = compound: C1COCCN1CCN2C3=CC=CC=C3N=C2NC(=O)C4=CC(=CC=C4)[N+](=O)[O-] [IRAK-1-4 Inhibitor I]
Procedure, shortened: as §1

[11] = compound: C=CC(=O)N1CCC[C@@H](n2nc(-c3ccc(Oc4ccccc4)cc3)c3c(N)ncnc32)C1 [ibrutinib]
Procedure, shortened: as §1

[12] = compound: CC(=O)c1cnc2ccc(-c3cc(Cl)c(O)c(Cl)c3)nc2c1N[C@H]1CC[C@H](CN(C)C)CC1
Procedure, shortened: as §1

[13] = compound: CC(C)(C)Cn1c(N)nc2ccc(-c3[nH]c(C(C)(C)C)nc3-c3ccc(F)cc3)nc21 [ralimetinib]
Procedure, shortened: as §1

[14] = compound: CC(C)(O)CC(=O)NCCn1ccc2ncnc(Nc3ccc(Oc4cccc(C(F)(F)F)c4)c(Cl)c3)c21
Procedure, shortened: as §1

[15] = compound: CC(C)C1=C2N=C(C=C(N2N=C1)NCC3=CC=CC=C3)NCCCCCCN
Procedure, shortened: as §1

[16] = compound: CC1=C(C(CC(=O)N1)C2=CC=C(C=C2)C(F)(F)F)C(=O)NC3=C(C=C4C(=C3)C=NN4)F
Procedure, shortened: as §1

[17] = compound: CC1=C(C2=C(C=C1)C(=O)C3=CC=CC=C3N2CCCN)C
Procedure, shortened: as §1

[18] = compound: CC1=C(C=C(C=C1)NC(=O)C2=CC(=CC=C2)C(C)(C)C#N)NC3=CC4=C(C=C3)N=CN(C4=O)C
Procedure, shortened: as §1

[19] = compound: CC1=C(C=C(C=C1)NC(=O)C2=CC(=CC=C2)N(C)C)NC(=O)C3=CC=C(C=C3)O
Procedure, shortened: as §1

[20] = compound: CC1=CC=C(C=C1)SC2=C3C=C(SC3=CN=C2)C(=O)N
Procedure, shortened: as §1

Measured: log2 fold change

MAPK9 (UniProt P45984)
Sequence of UniProt P45984 (P45984 whole entry, looked up): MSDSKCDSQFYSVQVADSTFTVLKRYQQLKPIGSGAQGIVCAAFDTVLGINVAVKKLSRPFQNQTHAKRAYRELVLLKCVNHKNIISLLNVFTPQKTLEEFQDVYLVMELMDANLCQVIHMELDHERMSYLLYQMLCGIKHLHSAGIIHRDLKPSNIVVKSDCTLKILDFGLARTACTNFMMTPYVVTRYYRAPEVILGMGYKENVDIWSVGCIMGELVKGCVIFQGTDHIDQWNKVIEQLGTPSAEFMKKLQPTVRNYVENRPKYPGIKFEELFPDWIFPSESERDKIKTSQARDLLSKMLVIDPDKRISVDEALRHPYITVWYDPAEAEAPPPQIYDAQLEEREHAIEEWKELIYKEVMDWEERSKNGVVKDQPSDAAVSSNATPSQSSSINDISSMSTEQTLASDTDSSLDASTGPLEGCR
inactive: [1] -0.001 | [2] 0.017 | [3] -0.018 | [4] -0.015 | [5] 0.014 | [6] 0.068 | [8] 0.061 | [9] -0.032 | [10] -0.014 | [11] -0.024 | [14] 0.002 | [15] -0.029 | [16] -0.038 | [17] -0.086 | [18] 0.103 | [19] -0.029 | [20] -0.015
active: [7] 0.393 | [12] 0.234 | [13] 0.366

LUC7L (UniProt Q9NQ29)
Sequence of UniProt Q9NQ29 (Q9NQ29 whole entry, looked up): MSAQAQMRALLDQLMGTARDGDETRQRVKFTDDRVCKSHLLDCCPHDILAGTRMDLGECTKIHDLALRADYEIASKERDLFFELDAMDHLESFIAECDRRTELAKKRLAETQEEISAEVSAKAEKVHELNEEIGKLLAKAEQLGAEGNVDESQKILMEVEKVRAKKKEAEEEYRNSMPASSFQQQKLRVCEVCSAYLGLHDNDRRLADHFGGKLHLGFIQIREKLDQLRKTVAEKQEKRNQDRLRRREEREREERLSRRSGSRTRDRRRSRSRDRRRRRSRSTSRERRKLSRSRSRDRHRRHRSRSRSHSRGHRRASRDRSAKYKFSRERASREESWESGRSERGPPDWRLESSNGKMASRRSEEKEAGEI
inactive: [1] -0.024 | [2] 0.021 | [3] -0.097 | [4] 0.015 | [5] -0.067 | [6] -0.023 | [7] 0.01 | [8] -0.02 | [9] -0.004 | [10] -0.026 | [11] 0.007 | [12] 0.003 | [13] 0.008 | [14] 0.027 | [15] 0.056 | [16] 0.002 | [17] 0.007 | [18] -0.04 | [19] -0.01 | [20] 0.02

KIF4A (UniProt O95239)
inactive: [1] 0.015 | [2] -0.022 | [3] -0.042 | [4] 0.02 | [5] 0.022 | [6] 0.014 | [7] -0.033 | [8] -0.026 | [9] 0.031 | [10] -0.01 | [11] 0.011 | [12] 0.007 | [13] -0.014 | [14] 0.003 | [15] -0.002 | [16] -0.013 | [17] -0.027 | [18] 0.004 | [19] 0.056 | [20] 0.048

KRIT1 (UniProt O00522)
inactive: [1] 0.071 | [2] 0.061 | [3] 0.043 | [4] -0.074 | [5] 0.177 | [6] 0.038 | [7] -0.034 | [8] -0.042 | [9] 0.043 | [10] -0.073 | [11] 0.089 | [12] -0.047 | [13] 0.001 | [14] -0.02 | [15] 0.045 | [16] -0.041 | [17] -0.075 | [18] 0.045 | [19] -0.011 | [20] -0.095

MAP11 (UniProt Q8WVR3)
inactive: [1] 0.013 | [2] -0.018 | [3] -0.009 | [4] 0.006 | [5] 0.061 | [6] -0.004 | [7] 0.064 | [8] -0.135 | [9] 0.02 | [10] -0.02 | [11] 0.064 | [12] 0.072 | [13] 0.037 | [14] -0.008 | [15] -0.005 | [16] 0.105 | [17] -0.063 | [18] 0.014 | [19] -0.031 | [20] 0.078

MORC2 (UniProt Q9Y6X9)
inactive: [1] 0.039 | [2] -0.05 | [3] -0.002 | [4] 0.015 | [5] -0.016 | [6] -0.001 | [7] -0.033 | [8] 0.006 | [9] -0.023 | [10] 0.034 | [11] 0.065 | [12] 0.02 | [13] 0.054 | [14] -0.035 | [15] -0.039 | [16] -0.001 | [17] -0.026 | [18] -0.037 | [19] 0.072 | [20] 0.004

MLLT11 (UniProt Q13015)
Sequence of UniProt Q13015 (Q13015 whole entry, looked up): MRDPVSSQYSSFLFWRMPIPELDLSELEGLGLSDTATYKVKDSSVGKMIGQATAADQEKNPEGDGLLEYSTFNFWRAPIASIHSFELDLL
inactive: [1] 0.053 | [2] -0.018 | [3] -0.271 | [4] 0.063 | [5] -0.038 | [6] -0.018 | [7] -0.054 | [8] -0.372 | [9] 0.111 | [10] 0.044 | [11] -0.057 | [12] 0.077 | [13] 0.032 | [14] -0.116 | [15] 0.164 | [16] 0.174 | [17] -0.037 | [18] 0.326 | [19] -0.008 | [20] 0.055

MCU (UniProt Q8NE86)
Sequence of UniProt Q8NE86 (Q8NE86 whole entry, looked up): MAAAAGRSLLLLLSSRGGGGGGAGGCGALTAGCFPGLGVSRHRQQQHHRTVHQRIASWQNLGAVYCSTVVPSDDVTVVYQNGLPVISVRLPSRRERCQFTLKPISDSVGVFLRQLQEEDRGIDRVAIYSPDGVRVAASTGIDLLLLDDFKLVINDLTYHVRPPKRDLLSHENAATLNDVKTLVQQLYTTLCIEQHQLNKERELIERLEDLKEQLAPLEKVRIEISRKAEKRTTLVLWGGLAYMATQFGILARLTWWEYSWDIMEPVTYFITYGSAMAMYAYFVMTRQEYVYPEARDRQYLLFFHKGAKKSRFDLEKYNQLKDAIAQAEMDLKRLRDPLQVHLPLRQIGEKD
inactive: [1] 0.045 | [2] -0.028 | [3] -0.09 | [4] 0.02 | [5] 0.057 | [6] -0.035 | [7] 0.084 | [8] 0.055 | [9] 0.015 | [10] 0.064 | [11] -0.05 | [12] 0.04 | [13] 0.086 | [14] -0.021 | [15] -0.055 | [16] 0.014 | [17] 0.02 | [18] 0.034 | [19] 0.014 | [20] -0.023

MAPKAPK3 (UniProt Q16644)
inactive: [1] -0.007 | [2] -0.088 | [3] 0.042 | [4] 0.022 | [5] -0.014 | [6] -0.01 | [7] -0.034 | [8] 0.045 | [9] -0.052 | [10] -0.035 | [11] 0.011 | [12] 0.026 | [13] 0.006 | [14] -0.003 | [15] -0.011 | [16] 0.065 | [17] -0.027 | [18] 0.082 | [19] 0.029 | [20] 0.033

LSS (UniProt P48449)
inactive: [1] -0.023 | [2] 0.057 | [3] 0.001 | [4] 0.053 | [5] -0.005 | [6] 0.037 | [7] -0.006 | [8] -0.094 | [9] 0.019 | [10] 0 | [11] -0.009 | [12] -0.018 | [13] 0.14 | [14] 0.072 | [15] 0.026 | [16] 0.013 | [17] -0.131 | [18] -0.003 | [19] -0.04 | [20] -0.065

LIG4 (UniProt P49917)
Sequence of UniProt P49917 (P49917 whole entry, looked up): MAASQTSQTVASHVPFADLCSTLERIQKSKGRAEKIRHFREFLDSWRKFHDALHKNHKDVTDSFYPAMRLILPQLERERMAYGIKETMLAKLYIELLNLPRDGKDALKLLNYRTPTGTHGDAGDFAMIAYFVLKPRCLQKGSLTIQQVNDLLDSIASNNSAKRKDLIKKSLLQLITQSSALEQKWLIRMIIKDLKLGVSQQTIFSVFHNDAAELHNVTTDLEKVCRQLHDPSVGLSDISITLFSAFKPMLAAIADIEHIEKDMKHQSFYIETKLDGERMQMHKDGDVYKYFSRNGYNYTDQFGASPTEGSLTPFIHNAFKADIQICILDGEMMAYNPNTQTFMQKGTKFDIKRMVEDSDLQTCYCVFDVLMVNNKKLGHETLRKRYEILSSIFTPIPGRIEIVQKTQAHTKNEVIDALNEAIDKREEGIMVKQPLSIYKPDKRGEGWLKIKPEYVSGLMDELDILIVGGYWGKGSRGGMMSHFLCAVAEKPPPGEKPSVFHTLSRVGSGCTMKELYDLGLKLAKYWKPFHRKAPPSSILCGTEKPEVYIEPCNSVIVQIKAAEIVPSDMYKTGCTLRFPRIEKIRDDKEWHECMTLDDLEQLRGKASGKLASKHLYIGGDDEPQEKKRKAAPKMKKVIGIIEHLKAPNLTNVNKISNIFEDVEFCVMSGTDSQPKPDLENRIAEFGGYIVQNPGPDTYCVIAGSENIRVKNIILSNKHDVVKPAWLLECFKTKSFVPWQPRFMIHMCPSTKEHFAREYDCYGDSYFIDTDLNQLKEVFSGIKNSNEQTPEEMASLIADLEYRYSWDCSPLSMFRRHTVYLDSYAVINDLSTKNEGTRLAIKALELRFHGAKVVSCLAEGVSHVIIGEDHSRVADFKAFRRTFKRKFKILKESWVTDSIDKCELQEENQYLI
inactive: [1] 0.107 | [2] 0.014 | [3] -0.04 | [4] 0.028 | [5] 0.002 | [6] 0.024 | [7] -0.003 | [8] 0.009 | [9] -0.057 | [10] -0.001 | [11] 0.056 | [12] 0.174 | [13] -0.001 | [14] -0.023 | [15] 0.013 | [16] -0.016 | [17] -0.021 | [18] 0.004 | [19] 0.015 | [20] 0.109

LIMK2 isoform 3 (UniProt P53671)
Sequence of UniProt P53671 (P53671 whole entry, looked up): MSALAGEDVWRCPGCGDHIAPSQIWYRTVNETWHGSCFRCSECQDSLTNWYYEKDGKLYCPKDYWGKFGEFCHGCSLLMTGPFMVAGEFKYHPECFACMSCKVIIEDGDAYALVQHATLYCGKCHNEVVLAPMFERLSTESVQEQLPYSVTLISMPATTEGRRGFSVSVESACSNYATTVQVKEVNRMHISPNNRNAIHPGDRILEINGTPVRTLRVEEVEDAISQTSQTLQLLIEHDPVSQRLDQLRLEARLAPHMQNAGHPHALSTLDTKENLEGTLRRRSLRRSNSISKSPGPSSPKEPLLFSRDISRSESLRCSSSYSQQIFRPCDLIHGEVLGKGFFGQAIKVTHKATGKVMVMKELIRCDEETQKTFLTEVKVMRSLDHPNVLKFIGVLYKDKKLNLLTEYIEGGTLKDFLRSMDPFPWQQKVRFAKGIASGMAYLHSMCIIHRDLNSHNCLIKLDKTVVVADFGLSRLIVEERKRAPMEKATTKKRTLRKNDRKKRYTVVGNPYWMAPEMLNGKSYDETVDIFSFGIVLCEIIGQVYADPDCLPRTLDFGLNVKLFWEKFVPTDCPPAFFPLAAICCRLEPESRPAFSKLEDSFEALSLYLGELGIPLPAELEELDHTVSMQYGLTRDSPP
inactive: [1] -0.013 | [2] -0.038 | [3] -0.048 | [4] 0.062 | [5] 0.053 | [6] 0.016 | [7] 0.003 | [8] -0.002 | [9] 0.001 | [10] -0.031 | [11] 0.129 | [12] 0.003 | [13] 0 | [14] 0.018 | [15] 0.008 | [16] -0.03 | [17] -0.005 | [18] 0.175 | [19] 0.013 | [20] -0.073

MMS19 isoform 8 (UniProt Q96T76)
Sequence of UniProt Q96T76 (Q96T76 whole entry, looked up): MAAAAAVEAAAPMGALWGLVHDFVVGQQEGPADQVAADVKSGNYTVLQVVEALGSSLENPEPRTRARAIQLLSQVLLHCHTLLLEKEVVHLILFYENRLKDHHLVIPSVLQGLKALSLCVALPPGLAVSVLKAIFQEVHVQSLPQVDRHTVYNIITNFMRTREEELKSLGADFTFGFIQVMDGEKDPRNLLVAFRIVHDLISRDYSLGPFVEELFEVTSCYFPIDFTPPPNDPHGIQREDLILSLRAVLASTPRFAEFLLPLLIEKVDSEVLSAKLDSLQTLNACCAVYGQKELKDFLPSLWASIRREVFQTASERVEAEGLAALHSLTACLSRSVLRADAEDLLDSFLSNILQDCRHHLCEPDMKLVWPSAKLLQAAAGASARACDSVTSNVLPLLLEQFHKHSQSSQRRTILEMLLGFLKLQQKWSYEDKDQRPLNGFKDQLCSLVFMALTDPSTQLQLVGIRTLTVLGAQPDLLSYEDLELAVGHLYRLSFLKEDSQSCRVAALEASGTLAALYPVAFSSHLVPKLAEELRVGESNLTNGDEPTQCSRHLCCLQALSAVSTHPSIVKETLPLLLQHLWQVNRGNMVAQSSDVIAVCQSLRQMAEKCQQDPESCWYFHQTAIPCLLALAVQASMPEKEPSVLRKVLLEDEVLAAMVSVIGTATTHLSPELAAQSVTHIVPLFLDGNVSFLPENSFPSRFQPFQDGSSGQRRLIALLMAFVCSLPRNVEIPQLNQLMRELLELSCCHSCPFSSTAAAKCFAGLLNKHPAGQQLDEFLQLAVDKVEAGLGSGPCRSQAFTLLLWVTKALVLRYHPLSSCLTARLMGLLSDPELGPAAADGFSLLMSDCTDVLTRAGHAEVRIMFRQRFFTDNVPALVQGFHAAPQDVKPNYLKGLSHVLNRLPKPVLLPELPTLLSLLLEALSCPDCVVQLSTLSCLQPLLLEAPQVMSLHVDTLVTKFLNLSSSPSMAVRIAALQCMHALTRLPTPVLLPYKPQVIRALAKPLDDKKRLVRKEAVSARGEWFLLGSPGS
inactive: [1] 0.026 | [2] -0.019 | [3] -0.016 | [4] -0.02 | [5] -0.009 | [6] 0.011 | [7] -0.099 | [8] 0.01 | [9] 0.034 | [10] 0.004 | [11] -0.023 | [12] -0.011 | [13] 0.022 | [14] -0.02 | [15] -0.041 | [16] 0.006 | [17] -0.018 | [18] 0.013 | [19] 0.055 | [20] 0.004

KIF14 (UniProt Q15058)
inactive: [1] 0.031 | [2] -0.06 | [3] 0.016 | [4] -0.04 | [5] -0.176 | [6] 0.01 | [7] -0.032 | [8] -0.002 | [9] 0.008 | [10] -0.014 | [11] 0.086 | [12] 0.024 | [13] 0.002 | [14] 0.003 | [15] 0.017 | [16] 0.002 | [17] -0.011 | [18] 0.007 | [19] 0.041 | [20] -0.012

MIPEP (UniProt Q99797)
Sequence of UniProt Q99797 (Q99797 whole entry, looked up): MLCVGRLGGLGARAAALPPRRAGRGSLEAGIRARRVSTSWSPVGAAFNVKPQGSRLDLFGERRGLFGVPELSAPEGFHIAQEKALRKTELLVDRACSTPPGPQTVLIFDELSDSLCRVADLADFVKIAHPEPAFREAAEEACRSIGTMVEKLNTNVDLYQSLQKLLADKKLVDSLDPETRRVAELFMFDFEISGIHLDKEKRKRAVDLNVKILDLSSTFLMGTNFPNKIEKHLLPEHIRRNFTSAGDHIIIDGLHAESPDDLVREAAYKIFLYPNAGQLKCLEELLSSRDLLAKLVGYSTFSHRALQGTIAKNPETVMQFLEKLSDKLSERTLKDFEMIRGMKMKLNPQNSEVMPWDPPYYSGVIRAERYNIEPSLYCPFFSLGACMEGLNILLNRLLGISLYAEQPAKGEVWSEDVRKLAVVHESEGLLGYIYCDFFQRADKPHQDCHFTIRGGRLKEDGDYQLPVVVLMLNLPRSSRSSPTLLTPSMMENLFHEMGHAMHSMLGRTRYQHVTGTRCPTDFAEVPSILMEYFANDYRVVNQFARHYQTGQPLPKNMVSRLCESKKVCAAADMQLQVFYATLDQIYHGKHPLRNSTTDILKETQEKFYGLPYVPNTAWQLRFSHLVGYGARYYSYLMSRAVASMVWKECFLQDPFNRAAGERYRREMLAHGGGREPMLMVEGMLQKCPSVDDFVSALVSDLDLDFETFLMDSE
inactive: [1] -0.048 | [2] -0.06 | [3] 0.005 | [4] 0.021 | [5] 0.019 | [6] -0.029 | [7] -0.008 | [8] 0.006 | [9] 0.005 | [10] -0.004 | [11] 0.041 | [12] 0.054 | [13] 0.027 | [14] 0.07 | [15] -0.02 | [16] -0.001 | [17] -0.003 | [18] -0.067 | [19] 0.044 | [20] 0.003

MAT2B (UniProt Q9NZL9)
Sequence of UniProt Q9NZL9 (Q9NZL9 whole entry, looked up): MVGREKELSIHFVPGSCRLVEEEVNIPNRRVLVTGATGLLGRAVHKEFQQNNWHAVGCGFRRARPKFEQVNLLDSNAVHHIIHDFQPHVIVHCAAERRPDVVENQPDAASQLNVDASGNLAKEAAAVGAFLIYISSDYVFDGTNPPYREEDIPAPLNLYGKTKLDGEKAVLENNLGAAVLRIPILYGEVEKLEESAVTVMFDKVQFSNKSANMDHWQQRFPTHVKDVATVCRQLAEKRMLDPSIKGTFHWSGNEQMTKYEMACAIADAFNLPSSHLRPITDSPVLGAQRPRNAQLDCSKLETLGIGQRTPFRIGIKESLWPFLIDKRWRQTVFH
inactive: [1] -0.009 | [2] -0.004 | [3] -0.033 | [4] -0.014 | [5] -0.006 | [6] -0.01 | [7] 0.036 | [8] 0.015 | [9] -0.004 | [10] 0.017 | [11] 0 | [12] -0.008 | [13] -0.005 | [14] -0.006 | [15] -0.002 | [16] -0.023 | [17] 0.016 | [18] 0.015 | [19] -0.013 | [20] -0.005
